Assay results: PubChem BioAssay (NCATS)
Results filed as inconclusive are left out. Activity calls are given as the source filed them. The call rests on the fitted dose curve; in most records, active means well fitted curve in the direction sought with a large enough effect; inconclusive means small, poorly fitted or top-dose-only effect, or another doubt; inactive means no such curve, though single readings can be large; an effect the other way counts as inactive or inconclusive.

Tests used:
[1] = Cellular Toxicity (caspase-3) HepG2 (AID 654);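 further: cells exposed to compound for 16 hours before reading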
Outline: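 Caspase 3/7 activation in HepG2 is measured as rising luminescence after a 16 hr treatment at 37 °C. Values are scaled between DMSO basal and 100 uM tamoxifen, and AC50 is fitted with the Hill equation.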

[2] = Cellular Toxicity (caspase-3) Jurkat (AID 655);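 further: cells exposed to compound for 16 h at 37 °C before reading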
Outline: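 Caspase 3/7 activation is scored as increased luminescence in Jurkat cells cultured with compound for 16 hours in complete medium. AC50 values come from Hill fits of qHTS concentration-response data normalized to DMSO and 100 uM tamoxifen controls.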

[3] = Cellular Toxicity (caspase-3) HUV-EC-C (AID 656)
Outline: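 Read-out: luminescence proportional to caspase 3/7 activity, measured 20 min after adding Caspase-Glo 3/7 reagent. Cells (HUV-EC-C) had received compound for 16 hr at 37°C. Increases relative to DMSO and 100 uM tamoxifen gave concentration-response AC50 values.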

[4] = Cellular Toxicity (caspase-3) SHSY5Y (AID 657);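 further: cells exposed to compound for 16 hours at 37 °C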
Outline: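 Cells plated and incubated 5 h at 37 °C, dosed over a concentration range, incubated 16 h, then given Caspase-Glo 3/7 reagent for 1 h at room temperature before luminescence reading. Staurosporine (10 uM) defined full stimulation.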

[5] = Cellular Toxicity (caspase-3) BJ (AID 658)
Outline: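 Plated BJ cells (1000/well) rested 5 hr, received compound for 16 hr at 37 °C, then Caspase-Glo 3/7 reagent for 1 hr at room temperature before luminescence reading.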

[6] = Cellular Toxicity (caspase-3) MRC-5 (AID 659)
Outline: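 Apoptosis readout in MRC-5 cells: luciferase light generated after caspase 3/7 cleaves a peptide-aminoluciferin substrate, measured post 16 hr compound incubation at 37 °C.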

[7] = Cellular Toxicity (caspase-3) Mesangial (AID 660);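 further: cells exposed to compound for 16 h before the caspase read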
Outline: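 Seed cells derived from normal human renal glomeruli, incubate 5 h, add compounds across concentrations and incubate 16 h at 37 °C. Caspase 3/7 activation is then quantified by luciferase light, with AC50 derived by Hill modeling.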

[8] = Cellular Toxicity (caspase-3) SK-N-SH (AID 661)
Outline: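 Cells were seeded and incubated 5 hr at 37 °C, dosed with compound over a concentration range for 16 hr, then given Caspase-Glo 3/7 reagent for 1 hr at room temperature before luminescence reading.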

[9] = Cellular Toxicity (caspase-3) H-4-II-E (AID 663);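 further: cells exposed to compound for 16 hr before readout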
Outline: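 Caspase 3/7 activation measured in H-4-II-E cells in complete culture medium after 16 hr treatment at 37 °C, using luciferase-coupled substrate readout; AC50 values come from Hill-equation fits of normalized concentration-response data.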

[10] = Cellular Toxicity (caspase-3) Hek293 (AID 664);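 further: cells exposed to compound for 16 h at 37 °C before readout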
Outline: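 qHTS, HEK293 (human embryonic kidney), 16 h cpd exposure in complete medium. Caspase-3/7 activation = luminescence increase; normalized to DMSO/100 uM tamoxifen; Hill-fit AC50.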

Measured: outcome

C[C@@H]1C[C@H]2[C@@H]3CCC4=CC(=O)C=C[C@]4(C)[C@@]3(F)[C@@H](O)C[C@]2(C)[C@@]1(O)C(=O)CO
inactive: [1] | [2] | [3] | [4] | [5] | [6] | [7] | [8] | [9] | [10]
